Data reported in PubChem BioAssay.
Measured potencies and affinities stand elsewhere. Calls of active or inactive are those of the source. No cut-off is given here; in the data, nearly all actives have IC50 up to about 0.91 µM.

What follows are compounds tested against Calcium-dependent protein kinase 4 (Plasmodium falciparum (isolate 3D7)) (UniProt Q8IBS5) (assay: PfCDPK4 kinase inhibitors, biochemical, TCAMS library (AID 1159588)). Settings: recombinant PfCDPK4, Kinase-Glo ATP depletion luminescence.
Sequence of Calcium-dependent protein kinase 4 (Plasmodium falciparum (isolate 3D7)) (Q8IBS5 whole entry, looked up): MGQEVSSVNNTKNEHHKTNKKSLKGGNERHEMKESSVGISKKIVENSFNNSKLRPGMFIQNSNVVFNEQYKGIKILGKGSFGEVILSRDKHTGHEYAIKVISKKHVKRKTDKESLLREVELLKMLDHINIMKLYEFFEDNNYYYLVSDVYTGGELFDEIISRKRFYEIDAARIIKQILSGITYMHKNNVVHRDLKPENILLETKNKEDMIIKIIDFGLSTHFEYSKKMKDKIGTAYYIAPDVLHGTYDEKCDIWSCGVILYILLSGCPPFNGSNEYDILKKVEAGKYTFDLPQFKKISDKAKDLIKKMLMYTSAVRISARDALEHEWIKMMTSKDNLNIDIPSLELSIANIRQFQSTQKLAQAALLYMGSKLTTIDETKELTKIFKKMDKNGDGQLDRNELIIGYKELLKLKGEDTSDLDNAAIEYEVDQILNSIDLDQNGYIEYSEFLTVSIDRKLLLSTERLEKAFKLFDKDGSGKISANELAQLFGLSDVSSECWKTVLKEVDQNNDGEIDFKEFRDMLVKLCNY

SMILES	outcome
O=[N+]([O-])c1ccc(-n2nc(Cc3ccccc3)n(Cc3cccc(F)c3)c2=S)c(C(F)(F)F)c1	inactive
O=C(NCCN1CCC(c2ncc(-c3ccccc3)o2)CC1)c1ccc(NC(=O)c2ccc(Cl)cc2)cc1	inactive
CC(C)c1sc(N2CCN(C)CC2)nc1C(=O)Nc1cccc2c1CCCC2	inactive
Cc1ccccc1NC(=O)C1CSCN1C(=O)OCc1ccccc1 (stereo not given)	inactive
COc1ccc2ncc(F)c(CCN3C[C@H](CNCc4cc(F)c5c(c4)NC(=O)CO5)[C@H](O)C3)c2n1	inactive
COc1cc(Br)ccc1N1CCN(CCCCNC(=O)c2ccc(NC(=O)c3ccc(Cl)cc3)cc2)CC1	inactive
CC(C)CCN1CCC(Oc2ccc(NC(=O)c3ccc4ncccc4c3)cc2Cl)C1 (stereo not given)	inactive
CC(C)Cc1c(O)nc(SCCN2CCOCC2)[nH]c1=O	inactive
O=C(Nc1cccc(CN2CCCN(Cc3ccc(F)cc3)CC2)c1)c1ccc(Cl)c(Cl)c1	inactive
CCC[C@@H]([C@@H](CC1CCCCC1)C(=O)N[C@H](C(=O)Nc1nccs1)[C@H](C)O)N(O)C=O	inactive
O=C(Nc1ccc(C(=O)N2CCN(CCN3CCN(c4cccc(C(F)(F)F)c4)CC3)CC2)cc1)c1ccc(OC(F)(F)F)cc1	inactive
c1ccc(CNc2nc(NCCc3cnc[nH]3)nc(NCc3cccc4ccccc34)n2)cc1	inactive
COc1ccc(C2CCN(CCCCNC(=O)c3ccc(NC(=O)c4ccc(Cl)cc4)cc3)CC2)c(C)c1	inactive
c1cncc(Oc2ccc(Nc3ccnc4cc(-c5cccc(CN6CCOCC6)c5)ccc34)cc2)c1	inactive
C[C@@H](COc1ccc(-c2ccccc2)cc1)CON1C(N)=NC(N)=NC1(C)C	inactive
CC(CCON1C(N)=NC(N)=NC1(C)C)c1ccc(Cl)c(Cl)c1 (stereo not given)	inactive
CCOc1ccc(Br)cc1/C=C/C(=O)Nc1ccc(C2CCN(C)CC2)cc1	inactive
CN(C)CCNC(=O)c1ccc2c(c1)n(C1CCN(S(=O)(=O)c3ccc(-c4ccccc4)cc3)CC1)c(=O)n2CC1CCCCC1	inactive
CC(=O)Nc1ccc(CN2CCN(C(c3ccc(F)cc3)c3ccc(F)cc3)CC2)cc1	inactive
Cc1cc(=O)oc2c1ccc1oc(C(O)c3ccc(Cl)cc3)c(C)c12 (stereo not given)	inactive

SMILES	outcome
Cc1ccc2c(c1C)NC(=O)C21NN=C(c2ccccc2)S1 (stereo not given)	inactive
CCC(C)NC(=O)Nc1ccc(-c2cccc(-c3nc4ccccc4[nH]3)c2)cc1 (stereo not given)	inactive
CN(C)CC1c2[nH]c3ccccc3c2CCN1C(=O)Nc1ccc(Cl)c(Cl)c1 (stereo not given)	inactive
O=C(Nc1cccc(-c2cccc(-c3nc4ccc(F)cc4[nH]3)c2)c1)Nc1ccc2c(c1)OCO2	inactive
CCN(CC)CC#Cc1ccc2[nH]c(C)c(Cl)c(=O)c2c1	inactive
COc1cc(Cc2cnc(NCCN3CCNCC3)nc2N)ccc1OCc1ccc(C(F)(F)F)cc1	inactive
NC(=O)C1CCN(Cc2cccc(-c3ccc(-c4nc5ccc(C(F)(F)F)cc5[nH]4)cc3)c2)CC1	inactive
C=CCc1cc(Br)ccc1OCCCON1C(N)=NC(N)=NC1(C)C	inactive
CC(C)(C)c1ccc(CNCCOc2ccc(Nc3nnc(-c4ccc(-c5ncc[nH]5)cc4)o3)c3ccccc23)cc1	inactive
COc1ccc(C=NNc2cc(C)nc3c(C)cccc23)c2ccccc12	inactive
COc1ccc2nc3cc(Cl)ccc3c(NCCCCN3CCNCC3)c2c1	inactive
CC(C)CN1CCCN(Cc2cccc(NC(=O)c3ccc(-c4ccccc4)cc3)c2)CC1	inactive
CCCOc1ccccc1C(=O)Nc1nonc1-c1ccc(OCC)c(OCC)c1	inactive
CCN(CCCN1CCCCC1)c1cc(C)nc(Nc2cc(C)ccc2C)n1	inactive
Nc1ncnc2nc(-c3ccc(F)cc3)cc(-c3ccc(NC(=O)c4ccccc4)cc3)c12	inactive
CCCNCc1ccc(-c2ccc(CN(CCOC)C(=O)c3cccc(C#N)c3)cc2)nc1	inactive
COc1cccc2c(NCCNc3ccnc4c(OC)cccc34)ccnc12	inactive
CN(C)CCNCc1ccc(-c2ccc(-c3nc4ccccc4[nH]3)s2)cc1	inactive
Clc1ccc(-c2cc3c(NCc4ccncc4)nccc3s2)cc1	inactive
CNC(=O)C1Cc2c([nH]c3cc(Cl)ccc23)C2(CCN(CCc3ccccc3)CC2)N1 (stereo not given)	inactive
